This note sets out measurements from article PMC7862700, “An all-to-all approach to the identification of sequence-specific readers for epigenetic DNA modifications on cytosine”.

Holding throughout (experiment): DAPPL (digital affinity profiling via proximity ligation, sequencing); 10 mM Tris-HCl pH 7.5, 50 mM NaCl, 1 mM DTT, 4% glycerol, room temperature, 30 min; GST-TFs on glutathione beads, 16-mer random dsDNA library, 0.1% formaldehyde crosslink after washing; high values mean tight binding
Assay [1] concerns the target T1, FEV (Homo sapiens, UniProt Q99581 1-238).
T1 sequence: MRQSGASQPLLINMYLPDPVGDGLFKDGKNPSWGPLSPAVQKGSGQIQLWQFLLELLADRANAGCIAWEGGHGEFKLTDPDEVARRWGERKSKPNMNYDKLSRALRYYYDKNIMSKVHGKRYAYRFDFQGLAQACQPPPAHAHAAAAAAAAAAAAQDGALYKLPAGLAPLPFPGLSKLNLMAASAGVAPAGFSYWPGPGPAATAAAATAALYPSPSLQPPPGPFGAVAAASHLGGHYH
The conditions noted are these: protein: recombinant; tags: N-terminal GST; dsDNA, one strand shown. The procedure, abridged: (§1)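 After expression in yeast as GST fusions, human transcription factors were bound to glutathione beads, DNA-barcoded and mixed with a tag-only sample. The pools were incubated with 200 nmole of a 16-mer random double-stranded DNA library in Tris/NaCl/DTT/glycerol buffer (30 min, room temperature), washed and crosslinked with 0.1% formaldehyde. Proximity ligation with BsaI/T4 ligase ran for 1 h at 37 °C, before PCR amplification and sequencing on an Illumina NextSeq500. Binding signal is a hexamer's read frequency for a factor divided by its frequency for the tag-only sample.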

The target of assay [2] is ETV5 (Homo sapiens, UniProt P41161 1-510). The conditions noted are these: protein: recombinant; tags: N-terminal GST; dsDNA, one strand shown. The procedure, abridged:
as §1

In assay [3] the target is HSF1 (Homo sapiens, UniProt Q00613 1-529). The settings on record: protein: recombinant; tags: N-terminal GST; chain copies: 3; dsDNA, one strand shown. An outline of the steps: as §1
Chain of HSF1 (Q00613 whole entry): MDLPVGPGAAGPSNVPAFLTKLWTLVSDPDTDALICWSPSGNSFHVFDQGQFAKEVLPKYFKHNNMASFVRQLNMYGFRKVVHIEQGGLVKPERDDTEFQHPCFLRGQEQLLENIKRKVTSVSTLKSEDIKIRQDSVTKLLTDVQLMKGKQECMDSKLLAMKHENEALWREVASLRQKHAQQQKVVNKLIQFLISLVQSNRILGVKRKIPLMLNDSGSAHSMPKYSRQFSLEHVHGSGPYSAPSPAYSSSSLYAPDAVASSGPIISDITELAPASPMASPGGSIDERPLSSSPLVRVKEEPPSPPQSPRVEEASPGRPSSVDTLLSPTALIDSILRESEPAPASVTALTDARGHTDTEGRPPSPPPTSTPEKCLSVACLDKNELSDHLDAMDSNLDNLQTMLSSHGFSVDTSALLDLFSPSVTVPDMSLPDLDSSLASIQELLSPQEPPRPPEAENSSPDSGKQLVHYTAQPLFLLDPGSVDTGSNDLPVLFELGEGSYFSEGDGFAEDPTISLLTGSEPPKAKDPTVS
The target of assay [4] is T2, SPIC (Homo sapiens, UniProt Q8N5J4 1-248).
T2 sequence: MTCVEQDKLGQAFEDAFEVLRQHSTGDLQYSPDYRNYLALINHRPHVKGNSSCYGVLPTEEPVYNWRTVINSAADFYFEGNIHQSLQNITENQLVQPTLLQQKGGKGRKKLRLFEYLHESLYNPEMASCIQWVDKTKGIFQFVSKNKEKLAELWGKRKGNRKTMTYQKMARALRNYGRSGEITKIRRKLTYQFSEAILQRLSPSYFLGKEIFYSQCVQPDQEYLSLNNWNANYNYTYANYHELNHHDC
The settings on record: protein: recombinant; tags: N-terminal GST; dsDNA, one strand shown. The procedure, abridged:
as §1

The target of assay [5] is ELF4 (Homo sapiens, UniProt Q99607 1-663). The conditions noted are these: protein: recombinant; tags: N-terminal GST; dsDNA, one strand shown. The procedure, abridged:
as §1

Assay [6] addresses T3, ELK4 (Homo sapiens, UniProt P28324-2 1-405).
T3 sequence: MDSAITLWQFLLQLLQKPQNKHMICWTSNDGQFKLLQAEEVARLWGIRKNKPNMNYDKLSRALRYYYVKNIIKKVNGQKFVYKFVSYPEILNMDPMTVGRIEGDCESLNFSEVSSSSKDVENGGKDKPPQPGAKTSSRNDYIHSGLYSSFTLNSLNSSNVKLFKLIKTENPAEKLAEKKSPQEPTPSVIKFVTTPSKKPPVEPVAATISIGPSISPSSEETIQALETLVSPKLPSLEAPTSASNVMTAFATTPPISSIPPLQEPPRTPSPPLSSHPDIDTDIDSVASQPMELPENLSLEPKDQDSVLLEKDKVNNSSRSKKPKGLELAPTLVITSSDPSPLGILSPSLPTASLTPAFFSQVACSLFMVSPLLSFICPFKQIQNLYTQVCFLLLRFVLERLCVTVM
The settings on record: protein: recombinant; tags: N-terminal GST; dsDNA, one strand shown. The procedure, abridged: as §1

In assay [7] the target is T4, ETV2 (Homo sapiens, UniProt O00321 1-342).
T4 sequence: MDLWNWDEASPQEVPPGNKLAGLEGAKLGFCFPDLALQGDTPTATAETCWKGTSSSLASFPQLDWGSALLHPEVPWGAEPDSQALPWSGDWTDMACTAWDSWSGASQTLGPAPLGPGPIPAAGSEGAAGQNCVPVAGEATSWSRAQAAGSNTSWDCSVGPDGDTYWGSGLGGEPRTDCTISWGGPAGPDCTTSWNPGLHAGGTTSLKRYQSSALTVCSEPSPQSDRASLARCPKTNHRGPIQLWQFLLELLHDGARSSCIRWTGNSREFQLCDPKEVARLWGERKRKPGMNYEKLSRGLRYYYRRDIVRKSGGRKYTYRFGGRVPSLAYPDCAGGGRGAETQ
The settings on record: protein: recombinant; tags: N-terminal GST; dsDNA, one strand shown. The procedure, abridged: as §1

In assay [8] the target is T5, ELF3 (Homo sapiens, UniProt P78545 1-371).
T5 sequence: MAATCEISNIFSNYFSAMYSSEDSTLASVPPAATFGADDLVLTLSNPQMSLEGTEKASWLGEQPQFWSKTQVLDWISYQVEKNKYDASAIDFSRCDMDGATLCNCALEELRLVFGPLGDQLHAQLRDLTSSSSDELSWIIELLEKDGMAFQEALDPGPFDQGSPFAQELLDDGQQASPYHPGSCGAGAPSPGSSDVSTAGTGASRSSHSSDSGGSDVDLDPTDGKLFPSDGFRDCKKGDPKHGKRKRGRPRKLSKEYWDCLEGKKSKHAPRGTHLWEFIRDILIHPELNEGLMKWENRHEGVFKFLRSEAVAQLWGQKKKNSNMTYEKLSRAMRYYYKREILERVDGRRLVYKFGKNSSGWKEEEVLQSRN
The settings on record: protein: recombinant; tags: N-terminal GST; dsDNA, one strand shown. The procedure, abridged:
as §1

The target of assay [9] is CRX (Homo sapiens, UniProt O43186 1-299). The settings on record: protein: recombinant; tags: N-terminal GST; dsDNA, one strand shown. An outline of the steps: as §1
Chain of CRX (O43186 whole entry): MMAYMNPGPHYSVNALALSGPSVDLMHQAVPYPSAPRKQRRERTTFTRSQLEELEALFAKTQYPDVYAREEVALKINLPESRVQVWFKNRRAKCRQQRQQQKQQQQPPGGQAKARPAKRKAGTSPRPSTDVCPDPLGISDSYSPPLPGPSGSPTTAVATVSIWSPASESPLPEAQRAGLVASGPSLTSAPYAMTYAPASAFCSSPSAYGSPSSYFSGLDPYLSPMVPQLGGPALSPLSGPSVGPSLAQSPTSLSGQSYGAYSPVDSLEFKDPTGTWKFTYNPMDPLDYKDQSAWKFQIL
Assay [10] concerns the target ETV1 (Homo sapiens, UniProt P50549 1-477). The conditions noted are these: protein: recombinant; tags: N-terminal GST; dsDNA, one strand shown. An outline of the steps: as §1
Assay [11] has as its target T6, ERF (Homo sapiens, UniProt P50548 1-548).
T6 sequence: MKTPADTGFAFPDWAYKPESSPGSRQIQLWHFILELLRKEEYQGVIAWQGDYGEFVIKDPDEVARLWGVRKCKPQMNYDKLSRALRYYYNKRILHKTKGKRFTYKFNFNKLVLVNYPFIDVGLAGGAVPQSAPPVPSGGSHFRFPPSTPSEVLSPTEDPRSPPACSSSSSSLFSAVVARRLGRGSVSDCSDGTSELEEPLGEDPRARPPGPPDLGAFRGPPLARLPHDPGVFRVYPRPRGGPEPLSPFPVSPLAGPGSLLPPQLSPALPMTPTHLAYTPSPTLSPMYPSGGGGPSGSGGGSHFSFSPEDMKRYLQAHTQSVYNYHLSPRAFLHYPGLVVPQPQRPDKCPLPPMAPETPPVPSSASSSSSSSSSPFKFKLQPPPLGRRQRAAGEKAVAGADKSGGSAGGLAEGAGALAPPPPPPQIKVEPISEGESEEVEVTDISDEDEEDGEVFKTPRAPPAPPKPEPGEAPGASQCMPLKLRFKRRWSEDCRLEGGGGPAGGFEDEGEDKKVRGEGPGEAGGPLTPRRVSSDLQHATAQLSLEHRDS
The settings on record: protein: recombinant; tags: N-terminal GST; dsDNA, one strand shown. The procedure, abridged:
as §1

Assay [12] concerns the target T7, ETV3L (Homo sapiens, UniProt Q6ZN32 1-361).
T7 sequence: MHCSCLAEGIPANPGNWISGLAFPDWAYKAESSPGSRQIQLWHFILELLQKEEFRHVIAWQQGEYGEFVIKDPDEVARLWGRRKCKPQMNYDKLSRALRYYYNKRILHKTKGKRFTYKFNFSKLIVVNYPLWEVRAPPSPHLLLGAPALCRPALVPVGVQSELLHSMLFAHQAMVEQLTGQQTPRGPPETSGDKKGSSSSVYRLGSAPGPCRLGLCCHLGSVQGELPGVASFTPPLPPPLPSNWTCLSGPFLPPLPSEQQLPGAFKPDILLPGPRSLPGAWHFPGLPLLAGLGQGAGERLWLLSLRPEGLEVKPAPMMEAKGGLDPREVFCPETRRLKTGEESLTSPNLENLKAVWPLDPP
The conditions noted are these: protein: recombinant; tags: N-terminal GST; dsDNA, one strand shown. The procedure, abridged: as §1

The target in assay [13] is T8, ETS2 (Homo sapiens, UniProt P15036 1-469).
T8 sequence: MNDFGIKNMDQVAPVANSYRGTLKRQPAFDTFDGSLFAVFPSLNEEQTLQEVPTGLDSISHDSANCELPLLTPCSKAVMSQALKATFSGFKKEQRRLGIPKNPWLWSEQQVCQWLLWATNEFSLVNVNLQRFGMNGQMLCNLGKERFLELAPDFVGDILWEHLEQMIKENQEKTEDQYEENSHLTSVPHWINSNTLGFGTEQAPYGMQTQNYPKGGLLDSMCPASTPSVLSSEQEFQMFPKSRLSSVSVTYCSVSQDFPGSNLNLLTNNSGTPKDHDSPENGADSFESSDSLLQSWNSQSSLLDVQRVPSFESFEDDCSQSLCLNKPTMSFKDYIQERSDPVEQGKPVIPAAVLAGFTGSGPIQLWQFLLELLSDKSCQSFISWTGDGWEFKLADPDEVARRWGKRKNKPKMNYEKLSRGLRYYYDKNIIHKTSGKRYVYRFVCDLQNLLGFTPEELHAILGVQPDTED
The settings on record: protein: recombinant; tags: N-terminal GST; dsDNA, one strand shown. An outline of the steps:
as §1

Assay [14] deals with T9, SPDEF (Homo sapiens, UniProt O95238 1-335).
T9 sequence: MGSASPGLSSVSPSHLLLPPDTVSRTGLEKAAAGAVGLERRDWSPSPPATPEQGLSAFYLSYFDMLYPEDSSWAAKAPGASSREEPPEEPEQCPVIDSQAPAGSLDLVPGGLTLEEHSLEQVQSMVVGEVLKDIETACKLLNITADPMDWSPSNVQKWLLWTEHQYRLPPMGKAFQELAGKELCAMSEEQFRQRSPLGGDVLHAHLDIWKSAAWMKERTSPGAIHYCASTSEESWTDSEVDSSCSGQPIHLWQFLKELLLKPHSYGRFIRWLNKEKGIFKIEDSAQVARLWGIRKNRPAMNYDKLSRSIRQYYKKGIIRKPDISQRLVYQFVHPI
The conditions noted are these: protein: recombinant; tags: N-terminal GST; dsDNA, one strand shown. The procedure, abridged: as §1

Assay [15] concerns the target T10, ETV7 (Homo sapiens, UniProt Q9Y603 1-341).
T10 sequence: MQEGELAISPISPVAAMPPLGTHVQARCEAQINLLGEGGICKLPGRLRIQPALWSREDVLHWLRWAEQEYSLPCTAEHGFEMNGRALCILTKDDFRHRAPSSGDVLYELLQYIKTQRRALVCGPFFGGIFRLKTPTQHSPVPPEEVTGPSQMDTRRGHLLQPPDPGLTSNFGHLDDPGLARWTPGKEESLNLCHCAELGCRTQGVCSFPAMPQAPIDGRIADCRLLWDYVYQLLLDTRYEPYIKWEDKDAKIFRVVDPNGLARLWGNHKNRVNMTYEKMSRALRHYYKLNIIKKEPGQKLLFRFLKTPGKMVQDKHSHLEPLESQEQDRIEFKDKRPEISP
The conditions noted are these: protein: recombinant; tags: N-terminal GST; dsDNA, one strand shown. The procedure, abridged: as §1

In assay [16] the target is T11, ELF5 (Homo sapiens, UniProt Q9UKW6-2 1-255).
T11 sequence: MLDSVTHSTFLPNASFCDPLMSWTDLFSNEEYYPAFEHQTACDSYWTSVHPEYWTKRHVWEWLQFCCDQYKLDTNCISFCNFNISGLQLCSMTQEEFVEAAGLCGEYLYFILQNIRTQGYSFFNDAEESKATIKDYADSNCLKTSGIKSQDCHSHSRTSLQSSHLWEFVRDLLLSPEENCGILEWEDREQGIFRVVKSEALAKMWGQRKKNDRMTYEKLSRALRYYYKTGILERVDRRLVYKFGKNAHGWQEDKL
The settings on record: protein: recombinant; tags: N-terminal GST; dsDNA, one strand shown. The procedure, abridged:
as §1

Assay [17] has as its target T12, ETV3 (Homo sapiens, UniProt P41162-2 1-143).
T12 sequence: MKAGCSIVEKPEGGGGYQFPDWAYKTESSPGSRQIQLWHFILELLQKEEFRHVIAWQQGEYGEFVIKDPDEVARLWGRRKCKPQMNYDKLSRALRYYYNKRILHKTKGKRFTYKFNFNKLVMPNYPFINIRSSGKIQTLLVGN
The settings on record: protein: recombinant; tags: N-terminal GST; dsDNA, one strand shown. The procedure, abridged: as §1

For assay [18], the target named is ETV6 (Homo sapiens, UniProt P41212 1-452). The conditions noted are these: protein: recombinant; tags: N-terminal GST; dsDNA, one strand shown. The procedure, abridged: as §1
Chain of ETV6 (P41212 whole entry): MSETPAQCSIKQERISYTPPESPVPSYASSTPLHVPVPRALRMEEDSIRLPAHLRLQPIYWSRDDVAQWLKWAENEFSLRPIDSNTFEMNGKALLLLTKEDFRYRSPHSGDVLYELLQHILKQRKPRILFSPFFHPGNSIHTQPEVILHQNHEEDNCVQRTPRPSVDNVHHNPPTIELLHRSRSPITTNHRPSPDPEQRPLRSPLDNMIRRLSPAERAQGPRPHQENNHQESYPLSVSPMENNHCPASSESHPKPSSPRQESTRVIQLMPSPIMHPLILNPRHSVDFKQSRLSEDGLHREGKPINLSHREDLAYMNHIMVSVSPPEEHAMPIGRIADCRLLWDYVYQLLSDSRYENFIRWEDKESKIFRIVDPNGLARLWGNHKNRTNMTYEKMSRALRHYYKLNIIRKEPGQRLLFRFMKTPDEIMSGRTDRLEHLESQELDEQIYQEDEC

Chain of ELF4 (Q99607 whole entry): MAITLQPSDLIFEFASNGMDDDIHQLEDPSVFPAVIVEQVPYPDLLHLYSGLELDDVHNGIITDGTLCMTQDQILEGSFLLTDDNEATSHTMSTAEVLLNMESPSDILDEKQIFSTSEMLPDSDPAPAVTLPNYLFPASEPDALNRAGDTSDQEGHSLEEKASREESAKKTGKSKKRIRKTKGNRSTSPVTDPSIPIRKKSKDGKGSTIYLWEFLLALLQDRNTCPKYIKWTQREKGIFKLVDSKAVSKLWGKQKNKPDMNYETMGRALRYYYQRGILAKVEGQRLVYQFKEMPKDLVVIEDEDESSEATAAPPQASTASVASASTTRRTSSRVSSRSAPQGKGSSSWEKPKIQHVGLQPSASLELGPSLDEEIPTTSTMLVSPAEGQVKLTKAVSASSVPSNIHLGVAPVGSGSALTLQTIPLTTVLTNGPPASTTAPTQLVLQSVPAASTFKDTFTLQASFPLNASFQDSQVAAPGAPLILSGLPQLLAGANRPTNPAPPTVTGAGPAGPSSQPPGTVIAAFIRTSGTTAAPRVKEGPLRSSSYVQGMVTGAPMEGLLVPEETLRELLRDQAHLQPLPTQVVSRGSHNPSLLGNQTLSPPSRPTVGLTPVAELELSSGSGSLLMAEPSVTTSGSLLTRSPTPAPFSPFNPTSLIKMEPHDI
Chain of ETV1 (P50549 whole entry): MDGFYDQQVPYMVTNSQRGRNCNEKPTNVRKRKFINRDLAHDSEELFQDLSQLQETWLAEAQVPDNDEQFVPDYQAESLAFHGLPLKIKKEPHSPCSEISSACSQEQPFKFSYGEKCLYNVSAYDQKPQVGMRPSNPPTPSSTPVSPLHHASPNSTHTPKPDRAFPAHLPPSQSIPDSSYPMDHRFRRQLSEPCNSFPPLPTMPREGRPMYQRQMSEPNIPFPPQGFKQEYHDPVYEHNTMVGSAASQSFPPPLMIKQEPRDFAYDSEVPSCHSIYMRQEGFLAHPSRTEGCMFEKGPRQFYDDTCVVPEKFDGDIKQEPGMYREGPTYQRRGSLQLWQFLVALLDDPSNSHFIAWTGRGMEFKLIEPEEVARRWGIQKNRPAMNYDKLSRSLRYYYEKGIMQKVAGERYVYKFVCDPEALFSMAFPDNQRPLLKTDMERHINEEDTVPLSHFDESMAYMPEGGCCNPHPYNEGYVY
Chain of ETV5 (P41161 whole entry): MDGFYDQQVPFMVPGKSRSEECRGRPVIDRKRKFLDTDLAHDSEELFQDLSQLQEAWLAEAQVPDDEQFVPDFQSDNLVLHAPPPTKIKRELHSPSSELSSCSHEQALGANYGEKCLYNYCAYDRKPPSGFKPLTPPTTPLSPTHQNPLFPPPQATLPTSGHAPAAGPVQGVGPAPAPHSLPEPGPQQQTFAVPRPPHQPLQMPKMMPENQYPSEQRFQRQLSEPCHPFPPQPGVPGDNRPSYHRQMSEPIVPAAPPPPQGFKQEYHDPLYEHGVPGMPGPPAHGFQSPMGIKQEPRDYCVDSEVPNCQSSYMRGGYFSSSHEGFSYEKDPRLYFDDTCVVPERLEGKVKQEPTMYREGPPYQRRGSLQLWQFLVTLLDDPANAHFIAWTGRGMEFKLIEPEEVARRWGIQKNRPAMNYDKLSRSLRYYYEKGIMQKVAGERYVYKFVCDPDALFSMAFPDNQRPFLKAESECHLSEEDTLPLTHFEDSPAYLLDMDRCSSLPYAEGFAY

As for CTCCTA, the binding signal is 1.32 fold enrichment (6-mer frequency, TF over GST control) in assay [1]; 1.28 fold enrichment (6-mer frequency, TF over GST control) in assay [2]; 1.39 fold enrichment (6-mer frequency, TF over GST control) in [3]; 1.49 fold enrichment (6-mer frequency, TF over GST control) in assay [4]; 1.44 fold enrichment (6-mer frequency, TF over GST control) in assay [5]; 1.46 fold enrichment (6-mer frequency, TF over GST control) in [6]. The binding signal was 1.24 fold enrichment (6-mer frequency, TF over GST control) in [7]; 1.31 fold enrichment (6-mer frequency, TF over GST control) in [8]; 1.49 fold enrichment (6-mer frequency, TF over GST control) in assay [9]; 1.29 fold enrichment (6-mer frequency, TF over GST control) in assay [10]; 1.49 fold enrichment (6-mer frequency, TF over GST control) in [11]; 1.36 fold enrichment (6-mer frequency, TF over GST control) in assay [12]. For the same sequence, the binding signal in [13] was 1.32 fold enrichment (6-mer frequency, TF over GST control); in assay [14] it was 1.34 fold enrichment (6-mer frequency, TF over GST control); in [15] it was 1.37 fold enrichment (6-mer frequency, TF over GST control); in assay [16], 1.41 fold enrichment (6-mer frequency, TF over GST control); in assay [17] it was 1.23 fold enrichment (6-mer frequency, TF over GST control); in [18], 1.29 fold enrichment (6-mer frequency, TF over GST control).
